Measured values as given in PubChem BioAssay (NCATS).
Inconclusive results are not listed. Active and inactive are the calls of the source. Calls come from the whole dose curve; as a rule, active = well fitted curve in the direction sought with a large enough effect; inconclusive = small, poorly fitted or top-dose-only effect, or another doubt; inactive = no such curve, though single readings can be large; an effect the other way counts as inactive or inconclusive.

System: not listed separately
Assay: Inducers of the Endoplasmic Reticulum Stress Response (ERSR) in human glioma: Validation (AID 504836); note: 0% is about no effect
Settings: human glioma cells, ER stress response reporter; series mostly up to 38.3 µM; activation: at the top concentration
In short: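 ERSR induction read as luciferase luminescence (Bright-Glo, 10 min at room temperature) in stably transfected human U87-MG glioma cells exposed to compounds for 16 h, using GRP78 as sensor.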

Compound	activation	outcome
CNC1(C)C2CCC(C2)C1(C)C (centres undefined)	-2.89% (inactive)	
C[C@]12CC[C@@H]3c4ccc(O)cc4C[C@@H](CCCCCCCCCS(=O)CCCC(F)(F)C(F)(F)F)[C@H]3[C@@H]1CC[C@@H]2O (some centres undefined)	-1.16% (inactive)	
CN(C)CCC=C1c2ccccc2CCc2ccccc21	-0.182% (inactive)	
CCCNC(=O)NS(=O)(=O)c1ccc(Cl)cc1	-3.76% (inactive)	
Cc1c(OCC(F)(F)F)ccnc1CS(=O)c1nc2ccccc2[nH]1 (centres undefined)	1.18% (inactive)	
CNCCC(Oc1ccc(C(F)(F)F)cc1)c1ccccc1 (centres undefined)	-4.32% (inactive)	
Cc1cnc(C(=O)NCCc2ccc(S(=O)(=O)NC(=O)NC3CCCCC3)cc2)cn1	-3.64% (inactive)	
O=C1NC(=O)C(c2ccccc2)(c2ccccc2)N1	2.61% (inactive)	
CN(C)CC/C=C1\c2ccccc2COc2ccccc21	0.766% (inactive)	
CC(C)OC(=O)C(C)(C)Oc1ccc(C(=O)c2ccc(Cl)cc2)cc1	1.96% (inactive)	
Clc1ccc2c(c1)C(N1CCNCC1)=Nc1ccccc1O2	-1.17% (inactive)	
OCCN1CCN(CCCN2c3ccccc3Sc3ccc(C(F)(F)F)cc32)CC1	-3.22% (inactive)	
CCCN(CCC)CCc1cccc2c1CC(=O)N2	-0.323% (inactive)	
NC(=O)OCC(COC(N)=O)c1ccccc1	-3.55% (inactive)	
CC(CN1c2ccccc2Sc2ccccc21)N(C)C (centres undefined)	0.728% (inactive)	
COC(=O)C1=C(C)NC(C)=C(C(=O)OCCN(C)Cc2ccccc2)C1c1cccc([N+](=O)[O-])c1 (centres undefined)	-4.69% (inactive)	

Compound	activation	outcome
NNCCc1ccccc1	-0.057% (inactive)	
CN1CC(=O)N/C1=N/C(=O)Nc1cccc(Cl)c1	-0.746% (inactive)	
O=C1N=C(O)CN1/N=C/c1ccc(-c2ccc([N+](=O)[O-])cc2)o1	0.223% (inactive)	
NC[C@H](O)c1ccc(O)c(O)c1	-3.09% (inactive)	
O=C(O)COCCN1CCN(C(c2ccccc2)c2ccc(Cl)cc2)CC1 (centres undefined)	1.45% (inactive)	
CCC1C(=O)OCC1Cc1cncn1C (centres undefined)		inactive
CC(COc1ccccc1)N(CCCl)Cc1ccccc1 (centres undefined)	-4.8% (inactive)	
CC1=C(/C=C/C(C)=C/C=C/C(C)=C/C(=O)Nc2ccc(O)cc2)C(C)(C)CCC1	-5.47% (inactive)	
Clc1ccc(C(c2ccccc2Cl)C(Cl)Cl)cc1 (centres undefined)	0.737% (inactive)	
CC(C)(C(=O)O)c1ccc(C(O)CCCN2CCC(C(O)(c3ccccc3)c3ccccc3)CC2)cc1 (centres undefined)	-0.403% (inactive)	
O=C(c1ccccc1)c1ccc2n1CCC2C(=O)O (centres undefined)	-0.837% (inactive)	
N=c1nc(N2CCCCC2)cc(N)n1O	-3.66% (inactive)	
O=C1Cc2cc(CCN3CCN(c4nsc5ccccc45)CC3)c(Cl)cc2N1	-11.7% (inactive)	
Cc1ccccc1N1C(=O)c2cc(S(N)(=O)=O)c(Cl)cc2NC1C (centres undefined)	-3.24% (inactive)	
COC(=O)[C@H]1[C@H]2C[C@@H]3c4[nH]c5cc(OC)ccc5c4CCN3C[C@H]2C[C@@H](OC(=O)c2cc(OC)c(OC)c(OC)c2)[C@@H]1OC	-1.51% (inactive)	
O=c1n(CCCN2CCN(c3cccc(Cl)c3)CC2)nc2ccccn12	0.597% (inactive)	

Target: Ubiquitin carboxyl-terminal hydrolase 1 (Homo sapiens) (UniProt O94782)
Sequence (O94782 whole entry, looked up): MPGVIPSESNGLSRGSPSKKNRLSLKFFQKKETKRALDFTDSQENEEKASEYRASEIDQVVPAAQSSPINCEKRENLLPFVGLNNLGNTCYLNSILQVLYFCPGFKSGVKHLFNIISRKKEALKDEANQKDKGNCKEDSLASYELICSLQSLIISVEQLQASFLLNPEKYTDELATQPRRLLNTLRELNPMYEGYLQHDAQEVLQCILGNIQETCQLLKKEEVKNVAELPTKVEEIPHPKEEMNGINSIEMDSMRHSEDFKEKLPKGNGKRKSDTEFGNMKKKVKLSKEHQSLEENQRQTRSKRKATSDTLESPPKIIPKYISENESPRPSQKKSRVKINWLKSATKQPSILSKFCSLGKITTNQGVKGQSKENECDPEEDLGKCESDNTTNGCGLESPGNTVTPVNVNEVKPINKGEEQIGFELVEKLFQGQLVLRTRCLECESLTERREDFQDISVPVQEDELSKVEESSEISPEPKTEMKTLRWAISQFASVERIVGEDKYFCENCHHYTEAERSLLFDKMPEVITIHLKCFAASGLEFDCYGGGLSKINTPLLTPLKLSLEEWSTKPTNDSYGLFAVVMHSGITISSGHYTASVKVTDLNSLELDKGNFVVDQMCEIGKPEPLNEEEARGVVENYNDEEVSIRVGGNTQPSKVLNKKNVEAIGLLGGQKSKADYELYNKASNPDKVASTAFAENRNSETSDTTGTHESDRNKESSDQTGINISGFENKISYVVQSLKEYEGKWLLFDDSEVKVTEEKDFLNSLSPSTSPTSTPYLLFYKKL
Assay: Inhibitors of USP1/UAF1: Pilot qHTS (AID 504865); note: nearly all actives have a fitted effect of over 35% in size; note: potency is the fitted concentration of half-maximal effect;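 for activity change, negative = inhibition: rhodamine fluorescence freed from ubiquitin-rhodamine substrate followed over time; top concentration of the series differs between compounds; % is set by controls: 0 for no effect and ±100 for the full control effect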
Settings: purified USP1/UAF1, Ub-rhodamine cleavage fluorescence; series mostly up to 114 µM; activity change, negative = inhibition: at the top concentration
In short: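 USP1/UAF1 complex at 1 nM preincubated 15 min at room temperature with compound, then Ub-Rho substrate added at 150 nM final. Fluorescence (480/540 nm) read kinetically in 50 mM HEPES pH 7.8, 0.5 mM EDTA, 1 mM TCEP, 0.1 mg/ml BSA, 0.01% Tween-20.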

Compound	activity change, negative = inhibition	Potency
C[C@]12CC[C@@H]3c4ccc(O)cc4C[C@@H](CCCCCCCCCS(=O)CCCC(F)(F)C(F)(F)F)[C@H]3[C@@H]1CC[C@@H]2O (some centres undefined)	-13.8% (inactive)	
CN(C)CCc1ccc(O)cc1	-9.32% (inactive)	
CN(C)CCC=C1c2ccccc2CCc2ccccc21		inactive
OCCN1CCN(CCCN2c3ccccc3Sc3ccc(C(F)(F)F)cc32)CC1		56.2 µM (active)
CCC1C(=O)OCC1Cc1cncn1C (centres undefined)		inactive
CC(COc1ccccc1)N(CCCl)Cc1ccccc1 (centres undefined)		inactive
O=P1(NCCCl)OCCCN1CCCl (centres undefined)	-4.34% [at 54.9 µM] (inactive)	
